Experimental data from the supplement of paper PMC12645437, “Orthogonal IMiD-Degron Pairs Induce Selective Protein Degradation in Cells” (ACS Chemical Biology, 2025).
Whole data set: some 8,300 sequences, median “log2 fold change of degron read counts, EGFP-low vs EGFP+ sorted cells (limma voom), compound-induced degradation” near -1.1, cut for the highest 2% near 3.2. The list comes from a sample in which the highest values are over-represented; it also holds similar and randomly drawn sequences.

Target: T1, CRBN, Q96SW2
T1 chain: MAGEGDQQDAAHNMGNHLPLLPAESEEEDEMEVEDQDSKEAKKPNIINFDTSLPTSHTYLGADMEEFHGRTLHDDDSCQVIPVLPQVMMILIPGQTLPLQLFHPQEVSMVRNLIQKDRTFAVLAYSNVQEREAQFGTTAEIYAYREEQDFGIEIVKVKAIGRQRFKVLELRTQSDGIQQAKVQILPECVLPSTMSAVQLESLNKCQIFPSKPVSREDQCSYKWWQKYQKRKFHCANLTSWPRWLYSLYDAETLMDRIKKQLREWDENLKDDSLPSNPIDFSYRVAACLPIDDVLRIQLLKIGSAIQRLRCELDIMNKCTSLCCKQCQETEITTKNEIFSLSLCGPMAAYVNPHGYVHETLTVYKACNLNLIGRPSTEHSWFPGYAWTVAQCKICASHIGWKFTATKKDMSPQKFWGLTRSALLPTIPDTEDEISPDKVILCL
Assay: log2 fold change of degron read counts, EGFP-low vs EGFP+ sorted cells (limma voom), compound-induced degradation; higher = more compound-induced degradation of the degron-EGFP fusion; degrons are variants of IKZF1/3 zinc finger 2; compound dose not given here
Details: Jurkat, 18 h

[1] = compound: compound 19 (5-tert-butyl-thalidomide)
[2] = compound: compound 22 (5-morpholino-thalidomide)
[3] = compound: compound 33 (diphenyl IMiD analogue)
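Further: pooled lentiviral library of zinc finger degron-EGFP fusions in mCherry-positive Jurkat cells, FACS-sorted after compound exposure, with degron abundance counted by next-generation sequencing.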

## FRCEICGRHFTQKGNLLRHIKL [46F_47R_49E_50I_52G_53R_54H_55F_67L_, Q9UKT9]
[1]
  log2 fold change of degron read counts: -2.34
[2]
  log2 fold change of degron read counts: -2.75
[3]
  log2 fold change of degron read counts: -1.24
compound: thalidomide
  log2 fold change of degron read counts: -1.05

## FLCEVCGAYFTQKGNLLRHIKL [46F_47L_49E_50V_52G_53A_54Y_55F_67L_, Q9UKT9]
[1]
  log2 fold change of degron read counts: -0.235
[2]
  log2 fold change of degron read counts: -1.51
[3]
  log2 fold change of degron read counts: 0.35
compound: thalidomide
  log2 fold change of degron read counts: 0.301

## FNCNQCGRWFTQKGNLLRHIKL [46F_47N_49N_50Q_52G_53R_54W_55F_67L_, Q9UKT9]
[1]
  log2 fold change of degron read counts: -2.05
[2]
  log2 fold change of degron read counts: -2.2
[3]
  log2 fold change of degron read counts: -1.98
compound: thalidomide
  log2 fold change of degron read counts: -1.8

## LLCNQCGFPCTQKGNLLRHIKL [46L_47L_49N_50Q_52G_53F_54P_55C_67L_, Q9UKT9]
[1]
  log2 fold change of degron read counts: -1.89
[2]
  log2 fold change of degron read counts: -1.87
[3]
  log2 fold change of degron read counts: -1.69
compound: thalidomide
  log2 fold change of degron read counts: -1.84

## FGCEVCGAMFTQKGNLLRHIKL [46F_47G_49E_50V_52G_53A_54M_55F_67L_, Q9UKT9]
[1]
  log2 fold change of degron read counts: 3.32
[2]
  log2 fold change of degron read counts: 2.09
[3]
  log2 fold change of degron read counts: 1.16
compound: thalidomide
  log2 fold change of degron read counts: -0.148

## FDCEVCGAMFTQKGNLLRHIKL [46F_47D_49E_50V_52G_53A_54M_55F_67L_, Q9UKT9]
[1]
  log2 fold change of degron read counts: -0.122
[2]
  log2 fold change of degron read counts: -0.858
[3]
  log2 fold change of degron read counts: 0.0809
compound: thalidomide
  log2 fold change of degron read counts: 0.0891

## FVCEVCGAMFTQKGNLLRHIKL [46F_47V_49E_50V_52G_53A_54M_55F_67L_, Q9UKT9]
[1]
  log2 fold change of degron read counts: -0.335
[2]
  log2 fold change of degron read counts: 1.3
[3]
  log2 fold change of degron read counts: 1.8
compound: thalidomide
  log2 fold change of degron read counts: 2.05

## FACEVCGAMFTQKGNLLRHIKL [46F_47A_49E_50V_52G_53A_54M_55F_67L_, Q9UKT9]
[1]
  log2 fold change of degron read counts: 3.25
[2]
  log2 fold change of degron read counts: 1.34
[3]
  log2 fold change of degron read counts: 0.261
compound: thalidomide
  log2 fold change of degron read counts: -0.323

## FFCEVCGAMFTQKGNLLRHIKL [46F_47F_49E_50V_52G_53A_54M_55F_67L_, Q9UKT9]
[1]
  log2 fold change of degron read counts: 3.14
[2]
  log2 fold change of degron read counts: 3.15
[3]
  log2 fold change of degron read counts: 2
compound: thalidomide
  log2 fold change of degron read counts: 0.314

## FNCEVCGAMFTQKGNLLRHIKL [46F_47N_49E_50V_52G_53A_54M_55F_67L_, Q9UKT9]
[1]
  log2 fold change of degron read counts: 0.96
[2]
  log2 fold change of degron read counts: -0.745
[3]
  log2 fold change of degron read counts: -0.544
compound: thalidomide
  log2 fold change of degron read counts: -0.743

## FKCEVCGAMFTQKGNLLRHIKL [46F_47K_49E_50V_52G_53A_54M_55F_67L_, Q9UKT9]
[1]
  log2 fold change of degron read counts: -1.98
[2]
  log2 fold change of degron read counts: -3.85
[3]
  log2 fold change of degron read counts: -3.74
compound: thalidomide
  log2 fold change of degron read counts: -1.96

## FHCEVCGAMFTQKGNLLRHIKL [46F_47H_49E_50V_52G_53A_54M_55F_67L_, Q9UKT9]
[1]
  log2 fold change of degron read counts: 1.44
[2]
  log2 fold change of degron read counts: 1.27
[3]
  log2 fold change of degron read counts: 0.505
compound: thalidomide
  log2 fold change of degron read counts: -0.808

## FQCEVCGAMFTQKGNLLRHIKL [46F_47Q_49E_50V_52G_53A_54M_55F_67L_, Q9UKT9]
[1]
  log2 fold change of degron read counts: -0.365
[2]
  log2 fold change of degron read counts: 2.11
[3]
  log2 fold change of degron read counts: 2.44
compound: thalidomide
  log2 fold change of degron read counts: 3.52

## FYCEVCGAMFTQKGNLLRHIKL [46F_47Y_49E_50V_52G_53A_54M_55F_67L_, Q9UKT9]
[1]
  log2 fold change of degron read counts: 3.32
[2]
  log2 fold change of degron read counts: 3.43
[3]
  log2 fold change of degron read counts: 2.43
compound: thalidomide
  log2 fold change of degron read counts: 0.383

## FSCEVCGAMFTQKGNLLRHIKL [46F_47S_49E_50V_52G_53A_54M_55F_67L_, Q9UKT9]
[1]
  log2 fold change of degron read counts: 2.43
[2]
  log2 fold change of degron read counts: 1.36
[3]
  log2 fold change of degron read counts: 1.15
compound: thalidomide
  log2 fold change of degron read counts: 0.408

## FECEVCGAMFTQKGNLLRHIKL [46F_47E_49E_50V_52G_53A_54M_55F_67L_, Q9UKT9]
[1]
  log2 fold change of degron read counts: -1.4
[2]
  log2 fold change of degron read counts: -1.93
[3]
  log2 fold change of degron read counts: 0.328
compound: thalidomide
  log2 fold change of degron read counts: 1.08
